Assay results as given in the supplement of paper PMC8728848.
Shown is part of a subset that was picked to be rich in the strongest signals.

What was measured:
Test in all cases: glycan array binding signal (z-score within array); higher = stronger binding
Details in all cases: glycan notation: IUPAC condensed, linker removed
Fuc(a1-2)Gal(b1-4)Glc6S = target: Fuc(a1-2)Gal(b1-4)Glc6S
Outline: (§1)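 Columns mapping to the same glycan were averaged after glycan names were converted to IUPAC-condensed notation. The data come from 3228 arrays in the Consortium for Functional Glycomics database, limited to those with an available protein sequence. Binding is reported as a within-array Z-score averaged across arrays of one protein sequence and across linkers.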

[1] = target: Fuc(a1-2)[GalNAc(a1-3)]Gal(b1-4)Glc
Outline: as §1

[2] = target: Gal(b1-3)Gal(b1-4)GlcNAc(b1-2)Man(a1-3)[Gal(b1-3)Gal(b1-4)GlcNAc(b1-2)Man(a1-6)]Man(b1-4)GlcNAc(b1-4)GlcNAc
Outline: as §1

[3] = target: Gal(b1-3)GlcNAc(b1-2)Man(a1-3)[Gal(b1-3)GlcNAc(b1-2)Man(a1-6)]Man(b1-4)GlcNAc(b1-4)GlcNAc
Outline: as §1

[4] = target: Gal(b1-3)[Fuc(a1-4)]GlcNAc
Outline: as §1

Gal(b1-4)GlcNAc = target: Gal(b1-4)GlcNAc
Outline: as §1

[5] = target: Gal(b1-4)GlcNAc(b1-3)Gal(b1-3)GlcNAc
Outline: as §1

Gal3S(b1-3)GlcNAc = target: Gal3S(b1-3)GlcNAc
Outline: as §1

Gal3S4S(b1-4)GlcNAc = target: Gal3S4S(b1-4)GlcNAc
Outline: as §1

GalNAc(a1-3)Gal = target: GalNAc(a1-3)Gal
Outline: as §1

GalNAc(a1-3)GalNAc = target: GalNAc(a1-3)GalNAc
Outline: as §1

[6] = target: GalNAc(b1-3)Gal(a1-4)Gal(b1-4)GlcNAc
Outline: as §1

[7] = target: GlcNAc(a1-4)Gal(b1-4)GlcNAc(b1-3)Gal(b1-4)[Fuc(a1-3)]GlcNAc(b1-3)Gal(b1-4)[Fuc(a1-3)]GlcNAc
Outline: as §1

[8] = target: GlcNAc(b1-4)GlcNAc(b1-4)GlcNAc(b1-4)GlcNAc(b1-4)GlcNAc
Outline: as §1

[9] = target: GlcNAc(b1-4)GlcNAc(b1-4)GlcNAc(b1-4)GlcNAc(b1-4)GlcNAc(b1-4)GlcNAc
Outline: as §1

[10] = target: GlcNAc6S(b1-3)Gal(b1-4)GlcNAc
Outline: as §1

[11] = target: Kdn(a2-3)Gal(b1-4)[Fuc(a1-3)]GlcNAc
Outline: as §1

[12] = target: Man(a1-2)Man(a1-2)Man(a1-6)[Man(a1-3)]Man
Outline: as §1

[13] = target: Man(a1-2)Man(a1-3)[Man(a1-2)Man(a1-6)]Man(a1-6)[Man(a1-2)Man(a1-2)Man(a1-3)]Man
Outline: as §1

[14] = target: Man(a1-2)Man(a1-3)[Man(a1-2)Man(a1-6)]Man(a1-6)[Man(a1-3)[Man(a1-6)]Man(a1-6)]Man(b1-4)GlcNAc(b1-4)GlcNAc
Outline: as §1

[15] = target: Man(a1-2)Man(a1-3)[Man(a1-6)]Man(a1-6)[Man(a1-2)Man(a1-3)]Man(b1-4)GlcNAc(b1-4)GlcNAc
Outline: as §1

[16] = target: Man(a1-2)Man(a1-6)[Man(a1-3)]Man(a1-6)[Man(a1-2)Man(a1-2)Man(a1-3)]Man(b1-4)GlcNAc(b1-4)GlcNAc
Outline: as §1

Man(a1-3)[Man(a1-6)]Man = target: Man(a1-3)[Man(a1-6)]Man
Outline: as §1

[17] = target: Man(a1-3)[Man(a1-6)]Man(a1-6)[Man(a1-2)Man(a1-3)]Man(b1-4)GlcNAc(b1-4)GlcNAc
Outline: as §1

[18] = target: Man(a1-3)[Man(a1-6)]Man(a1-6)[Man(a1-3)]Man(b1-4)GlcNAc(b1-4)GlcNAc
Outline: as §1

[19] = target: Man(a1-3)[Man(a1-6)]Man(b1-4)GlcNAc(b1-4)GlcNAc
Outline: as §1

[20] = target: Neu5Ac(a2-3)Gal(b1-4)GlcNAc6S
Outline: as §1

[21] = target: Neu5Ac(a2-3)Gal(b1-4)[Fuc(a1-3)]GlcNAc
Outline: as §1

[22] = target: Neu5Ac(a2-6)Gal(b1-4)GlcNAc
Outline: as §1

[23] = target: Neu5Ac(a2-6)Gal(b1-4)GlcNAc(b1-2)Man(a1-3)Man(b1-4)GlcNAc(b1-4)GlcNAc
Outline: as §1

[24] = target: Neu5Ac(a2-6)Gal(b1-4)GlcNAc(b1-3)Gal(b1-4)GlcNAc
Outline: as §1

B1: MVL (Microcystis viridis), Q9RHG4 (protein)
chain: MASYKVNIPAGPLWSNAEAQQVGPKIAAAHQGNFTGQWTTVVESAMSVVEVELQVENTGIHEFKTDVLAGPLWSNDEAQKLGPQIAASYGAEFTGQWRTIVEGVMSVIQIKYTF
glycan array binding signal (z-score) (Fuc(a1-2)Gal(b1-4)Glc6S): -0.234
glycan array binding signal (z-score) [1]: -0.201
glycan array binding signal (z-score) [2]: 1.85
glycan array binding signal (z-score) [3]: 1.51
glycan array binding signal (z-score) [4]: -0.232
glycan array binding signal (z-score) (Gal(b1-4)GlcNAc): -0.227
glycan array binding signal (z-score) [5]: -0.23
glycan array binding signal (z-score) (Gal3S(b1-3)GlcNAc): -0.239
glycan array binding signal (z-score) (Gal3S4S(b1-4)GlcNAc): -0.243
glycan array binding signal (z-score) (GalNAc(a1-3)Gal): -0.231
glycan array binding signal (z-score) (GalNAc(a1-3)GalNAc): -0.243
glycan array binding signal (z-score) [6]: -0.243
glycan array binding signal (z-score) [7]: 0.006
glycan array binding signal (z-score) [8]: 0.051
glycan array binding signal (z-score) [9]: -0.006
glycan array binding signal (z-score) [10]: -0.119
glycan array binding signal (z-score) [11]: -0.121
glycan array binding signal (z-score) [12]: -0.183
glycan array binding signal (z-score) [13]: 7.38
glycan array binding signal (z-score) [14]: 5.26
glycan array binding signal (z-score) [15]: 2.01
glycan array binding signal (z-score) [16]: 6.83
glycan array binding signal (z-score) (Man(a1-3)[Man(a1-6)]Man): -0.232
glycan array binding signal (z-score) [17]: 2.68
glycan array binding signal (z-score) [18]: 2.72
glycan array binding signal (z-score) [19]: 1.59
glycan array binding signal (z-score) [20]: -0.238
glycan array binding signal (z-score) [21]: -0.23
glycan array binding signal (z-score) [22]: -0.241
glycan array binding signal (z-score) [23]: 0.179
glycan array binding signal (z-score) [24]: -0.236
